# Results as given in PMC4336329 (PLoS ONE, 2015).
# About 2,200 (0.71%) of roughly 310,000 compounds showed an effect of 50% or more. Effects have a minus sign here. The list comes from a sample in which strong results are over-represented; it also holds similar structures and randomly drawn compounds.
# Target: human ether-à-go-go-related gene (hERG) potassium channel (human, UniProt Q12809)
# Experiment: primary screen, population patch clamp on CHO cells stably expressing hERG; higher = less effect of the substance
# human ether-à-go-go-related gene (hERG) potassium channel, sequence (Q12809 whole entry, looked up): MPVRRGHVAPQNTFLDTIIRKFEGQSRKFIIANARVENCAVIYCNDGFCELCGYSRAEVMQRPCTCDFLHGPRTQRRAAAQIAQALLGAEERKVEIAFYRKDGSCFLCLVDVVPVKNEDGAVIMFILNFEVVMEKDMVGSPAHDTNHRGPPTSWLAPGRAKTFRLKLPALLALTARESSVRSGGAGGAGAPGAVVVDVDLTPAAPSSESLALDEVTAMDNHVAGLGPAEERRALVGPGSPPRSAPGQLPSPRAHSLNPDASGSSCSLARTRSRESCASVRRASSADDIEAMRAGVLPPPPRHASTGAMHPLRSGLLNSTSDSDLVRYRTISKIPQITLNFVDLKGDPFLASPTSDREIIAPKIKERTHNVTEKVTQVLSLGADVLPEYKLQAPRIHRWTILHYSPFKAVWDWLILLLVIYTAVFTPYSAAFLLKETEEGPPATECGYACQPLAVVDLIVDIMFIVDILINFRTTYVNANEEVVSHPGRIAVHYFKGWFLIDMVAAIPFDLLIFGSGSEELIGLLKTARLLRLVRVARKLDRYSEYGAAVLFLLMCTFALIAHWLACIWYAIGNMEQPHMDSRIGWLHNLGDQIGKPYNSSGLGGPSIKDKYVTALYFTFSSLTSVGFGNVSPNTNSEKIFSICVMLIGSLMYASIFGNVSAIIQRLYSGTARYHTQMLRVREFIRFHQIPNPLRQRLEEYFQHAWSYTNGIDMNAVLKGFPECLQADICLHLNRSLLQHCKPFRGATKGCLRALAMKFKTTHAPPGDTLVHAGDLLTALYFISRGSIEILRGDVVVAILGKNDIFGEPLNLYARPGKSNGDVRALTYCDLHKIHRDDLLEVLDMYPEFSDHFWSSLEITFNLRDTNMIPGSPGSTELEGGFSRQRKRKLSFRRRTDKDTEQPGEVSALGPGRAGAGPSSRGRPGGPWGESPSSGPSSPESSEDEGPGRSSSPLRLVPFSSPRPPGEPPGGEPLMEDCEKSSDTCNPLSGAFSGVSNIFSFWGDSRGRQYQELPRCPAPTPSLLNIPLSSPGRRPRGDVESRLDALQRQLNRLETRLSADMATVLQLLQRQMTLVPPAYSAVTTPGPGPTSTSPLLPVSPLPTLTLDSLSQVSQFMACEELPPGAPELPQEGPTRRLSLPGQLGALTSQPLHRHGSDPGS
row,SMILES,"hERG current change (%, negative = inhibition) at 1uM"
1,CN1CCN(Cc2c(O)ccc3occ(C(=O)c4ccccc4)c23)CC1,-14.3%
2,COc1ccc2nc(N=NC3=C(O)CC(C)(C)CC3=O)sc2c1,7.73%
3,CCCS(=O)(=O)c1c(S(=O)(=O)CCC)c2cnccn2c1C(=O)c1ccc(CC)cc1,0.628%
4,COc1ccc(CNC(=O)c2cc3c(=O)n4ccccc4nc3n(Cc3cccnc3)c2=N)cc1,-32.6%
5,CCN(CC)C(=O)CSc1nnc(-c2ccccn2)n1-c1ccc(C)c(C)c1,-4.22%
6,O=C(Nc1cccc2ccccc12)/C(=C\c1cccc([N+](=O)[O-])c1)NC(=O)c1cccs1,-67.7%
7,COc1cc(SC#N)ccc1N=Cc1c(C)[nH]n(-c2cccc3ccccc23)c1=O,13.4%
8,COc1cc(C(CCN2CCCC2)c2c(OC)cc(OC)c3ccc(=O)oc23)cc(OC)c1OC (stereo not shown),-26.2%
9,Cc1ccc(C(=O)N/C(=C\c2ccc(C(C)C)cc2)C(=O)NCCCN2CCOCC2)cc1,-61.4%
10,Cc1ccc(CN2CCN(Cc3ccccn3)CC2CCO)cc1 (stereo not shown),-5.1%
11,CCCN(CCC)CCCNC(=O)c1cn(CC)c2ccc(S(=O)(=O)N3CCc4ccccc4C3)cc2c1=O,-47.9%
12,COc1ccc(CN2CCN(C(C)C(=O)N3CCc4ccccc43)CC2)cc1OC (stereo not shown),-52.3%
13,COc1cccc(CN2CC(C(=O)N3CCCC3)CCC2=O)c1 (stereo not shown),10.9%
14,CCn1ccc(C(=O)NC2CCCC2)n1,8.64%
15,CCN(CC1CCCN(CCc2cccc(OC)c2)C1)C(=O)c1ccoc1 (stereo not shown),-14.5%
16,CCCC(=O)Nc1c(-c2cccs2)c(=O)c2ccccc2n1C,5.25%
17,COc1ccc(S(=O)(=O)N2CCN(C3CCN(Cc4ccccc4)CC3)CC2)cc1,-15.6%
18,CCN1CCN(c2ccc(S(=O)(=O)N3CCCCC3)cc2NC(=O)c2cc3ccccc3o2)CC1,0.811%
19,CCN(CC)CCN(Cc1cc2cc(C)ccc2[nH]c1=O)C(=O)Nc1ccccc1OC,-22.2%
20,O=C(c1ccco1)N1CCN(c2ccc(Cl)cc2)CC1,-5.03%
21,Nc1nc(CN2CCN(c3ccccc3)CC2)nc(Nc2ccc(Cl)cc2)n1,-44.8%

row,SMILES,"hERG current change (%, negative = inhibition) at 1uM"
1,CCOC(=O)/C(=C/Nc1ccc(F)c(F)c1)[N+](=O)[O-],13%
2,Cc1ccc(C(=O)N/C(=C\c2cn(S(=O)(=O)N(C)C)c3ccccc23)C(=O)N2CCCC2)cc1,16%
3,CC(C)(C)CC(=O)OCC(=O)Nc1cc(C(C)(C)C)nn1-c1ccccc1,-12.9%
4,Cc1cc([N+](=O)[O-])ccc1NC(=O)CN1CCN(Cc2ccccc2)CC1,-73.7%
5,COc1cc(O)c(C(CCN2CCOCC2)c2ccc3c(c2)OCO3)c(OC)c1 (stereo not shown),-45.7%
6,COc1ccc(Cl)cc1CSc1n[nH]c(C)n1,16.6%
7,Cc1cc(NCCCN2CCOCC2)n2c(nc3ccccc32)c1C#N,-0.298%
8,CC(Nc1nc(N2CCOCC2)nc2ccccc12)c1ccccc1 (stereo not shown),-52.7%
9,Cc1cccn2c(=O)c3cc(C(=O)NC4CCCCC4)c(=N)n(CCN4CCOCC4)c3nc12,-51.7%
10,CCCn1c2ccc(C)cc2c2nnc(SCCN3CCOCC3)nc21,19%
11,CCOC(=O)c1c(N)sc2c1CCCC2,15.1%
12,CN(C)c1ccc(/C=C(/NC(=O)c2ccccc2)C(=O)NCCCn2ccnc2)cc1,16.1%
13,C#CCOCCOCCOCCNc1nc(N2CCOCC2)nc(N2CCN(C(=O)Cn3cc(CCC[NH+]=C(N)N)nn3)CC2)n1.[Cl-],17.5%
14,O=C(O)C(=O)O.O=C(c1ccccc1)N1CCN(Cc2ccccc2)CC1,2.81%
15,Cc1ccc(S(=O)(=O)N(CC(=O)NCc2cccnc2)c2ccc(F)cc2)cc1,-38.1%
16,Cc1ccccc1C(=O)c1cccn1CC(=O)NCCCN1CCc2ccccc2C1,-70%
17,CC(=O)N1N=C(c2ccc(Br)cc2)CC1c1cn(C)c2ccccc12 (stereo not shown),9.41%
18,COc1ccc(O)c(/C=N/NC(=O)CN2CCS(=O)(=O)CC2)c1,15.5%
19,CCOCCCn1c(=NC(=O)c2cccs2)c(C#N)cc2c(=O)n3ccccc3nc21,-49.3%
20,CCN1C(=O)N(CC)C2NC(=S)NC21 (stereo not shown),7.44%
21,CCN(Cc1nc2ccccc2c(=O)[nH]1)Cc1cc(=O)oc2cc(OC)ccc12,-25.6%

row,SMILES,"hERG current change (%, negative = inhibition) at 1uM"
1,Cc1ccccc1NC(=O)CN1CCN(Cc2ccccc2)CC1,1.75%
2,Cl.O.Oc1ccc2c3c1O[C@H]1c4[nH]c5ccccc5c4C[C@@]4(O)C(C2)N(CC2CC2)CC[C@]314,-16.4%
3,Cc1nn(-c2cccc(Cl)c2)c2c1C(c1ccncc1)C(C#N)=C(N)O2 (stereo not shown),5.94%
4,COCCCNC(=O)c1ccc2c(c1)OCO2,-2.46%
5,O=C(CC1SC(=Nc2ccc(OC(F)F)cc2)N(CCN2CCOCC2)C1=O)Nc1ccc(F)cc1F (stereo not shown),-80.4%
6,COC(=O)c1ccc(NC(=O)C2C3CCC(C3)C2C(=O)O)cc1 (stereo not shown),3.27%
7,c1ccc(-c2nc3nonc3c3nc4ccccc4n23)cc1,-1.03%
8,Cc1ccc(C)c(-n2ccnc2SCC(=O)O)c1,14.4%
9,Cc1ccc(NCc2nnc(SCC(=O)NCc3ccco3)n2CC2CCCO2)cc1Cl (stereo not shown),-5.15%
10,COc1ccc(CN2CCCN(S(=O)(=O)c3ccc(Br)cc3)CC2)cc1,-75.6%
11,CC1(c2ccc(OC(F)F)cc2)NC(=O)N(CC(=O)Nc2ccccc2)C1=O (stereo not shown),-26.2%
12,NC(=O)c1ccc(NC(=O)c2cccc(Oc3ccccc3)c2)cc1,12.5%
13,Cc1cc(=O)n2nc(N3CCCC(C(=O)NCCC4=CCCCC4)C3)sc2n1 (stereo not shown),-4.44%
14,Cc1cccn2c(=O)c3cc(C(=O)NCC4CCCO4)c(=N)n(Cc4ccc(F)cc4)c3nc12 (stereo not shown),-80.4%
15,COc1ccc(C(=O)NC2CC2)cc1OC1CCN(Cc2ccc(F)c(F)c2)CC1,-70.2%
16,Cc1ccc(S(=O)(=O)c2cc3c(=O)n4cccc(C)c4nc3n(Cc3ccncc3)c2=N)cc1,9.03%
17,CN1CCN(C(=O)/C(=C/c2ccccc2)c2ccccc2)CC1,-33.2%
18,COC(=O)c1ccc(CN2CCC(CO)(CCOc3ccccc3)CC2)cc1,-81.7%
19,CCCN1CCC[C@@H]2Cc3nc(N)ncc3C[C@H]21.Cl,8.86%
